Assay outcomes from PubChem BioAssay.
Sampled rows, rich in hits. Any-hit rate of the full collection: about 15%.
Pf growth 96h: P. falciparum growth inhibition at 96 hours; P. falciparum luciferase reporter growth, 96 h; Potency, µM (series often up to 28.7 µM), for the others: at the highest dose activity change, negative = inhibition, hits mostly inhibitors; 320,000 compounds, 6.9% hits; AID 504834; also: potency is read from the fitted curve at half-maximal effect; % is scaled to controls: 0 for no effect and ±100 for the full control effect
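Delayed-death screen, second-generation endpoint: infected erythrocytes, 2% hematocrit, 0.05% parasitemia final; 96 hours at 37 C, 5% CO2; luciferase detection reagent; luminescence decrease equals reduced growth.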
SARS PLpro yeast: inhibitors of SARS-CoV papain-like protease in yeast. Potency, µM (titrated, usually from 32.9 µM), for inactives: top-dose activity, positive = growth rescue, most hits filed as activators. S. cerevisiae expressing SARS-CoV PLpro, growth rescue. 330,000 compounds, 0.19% hits; calls by dose curve; also: potency is read from the fitted curve at half-maximal effect; 0% is about no effect; nearly all actives have a fitted effect of over 55% in size
HCV inhibitor: blocks hepatitis C virus | Potency, µM (doses to about 41.8 µM), for the others: top-dose activity change, negative = inhibition, hits mostly inhibitors | 340,000 compounds, 3.4% hits | Huh7.5.1 HCVcc-Cre infection, luciferase reporter, 44 h | AID 651820; also: potency is read from the fitted curve at half-maximal effect; % is scaled to controls: 0 for no effect and ±100 for the full control effect
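After 44 h co-culture of compound, cells and HCVcc-Cre (~0.5 moi), substrate is added for 15 min at room temperature and luciferase measured over 15 sec. Cells were seeded at 1,000/well and pre-cultured 4 h.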
HCMV antiviral: human cytomegalovirus inhibition | HFF cells, HCMV-luciferase reporter, 72 h; hits give low values | activity change, negative = inhibition, % at 57.5 µM | 410,000 compounds, 4.5% hits; in the data active = activity change below about -60%; inconclusive = no clear call, values can overlap the other calls; inactive = above about -39%; also: % is scaled to controls: 0 for no effect and ±100 for the full control effect
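Cell-based, HFFs, 1000 cells/well, 16 h 37C; cpds in DMSO + HCMV-luc, MOI 1 PFU/cell; 72 h 37C; OneGlo luminescence after 5 min RT; norm. to buffer vs Salinomycin 10uM.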
Sm TGR block: inhibitors of Schistosoma mansoni thioredoxin glutathione reductase; Q962Y6; purified TGR, DTNB reduction, TNB absorbance 405 nm; Potency, µM (series often up to 114 µM), for inactives: top-dose activity change, negative = inhibition, hits mostly inhibitors; 360,000 compounds, 3% hits; AID 485364; also: potency is read from the fitted curve at half-maximal effect; % is scaled to controls: 0 for no effect and ±100 for the full control effect; nearly all actives have a fitted effect of over 60% in size
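Kinetic colorimetric format: TGR-catalysed, NADPH-driven DTNB reduction monitored via TNB absorbance. Enzyme dispensed at 20 nM; compound exposure 15 min at room temperature before reaction start.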
Pf growth 48h: P. falciparum growth inhibition at 48 hours (one generation); P. falciparum luciferase growth in erythrocytes, 48 h; Potency, µM (titrated, usually from 28.7 µM), for inactives: at the highest dose activity change, negative = inhibition, actives largely listed as inhibitors; 310,000 compounds, 5.9% hits; AID 504832; also: potency is read from the fitted curve at half-maximal effect; % is scaled to controls: 0 for no effect and ±100 for the full control effect
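Cell-based growth assay: transgenic P. falciparum expressing firefly luciferase, cultured in red cells within RPMI 1640 containing 0.5% w/v Albumax, 24 mM bicarbonate and gentamycin. A drop in luciferase activity indicates inhibition.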
Starred values were filed as active, the others as inactive; ? = inconclusive; nt = not tested or not shown; [ ] = remark or other dose. Unless noted, calls follow the shape of the dose curve; as a rule, active = well fitted curve in the direction sought with a large enough effect; inconclusive = small, poorly fitted or top-dose-only effect, or another doubt; inactive = no such curve, though single readings can be large; an effect the other way counts as inactive or inconclusive.

SMILES	Pf growth 96h	SARS PLpro yeast	HCV inhibitor	HCMV antiviral	Sm TGR block	Pf growth 48h
O=C(NC1CCCCC1)C(c1ccncc1)N(Cc1ccc(F)cc1)C(=O)c1ccccn1 (centres undefined)	-15%	?	0%	0	-36%	-15%
COc1ccc2cc(C(=O)NCc3ccccc3CN3CCCC3)ccc2c1	?	14%	7.1µM*	-33	4%	9.3µM*
CC1(C)OC(=O)C2=C(C[C@@H](CCOCc3ccccc3)O[C@@H]2c2ccc(F)cc2)O1	nt	nt	nt	1	nt	nt
CCCCCC(=O)Nc1nc(C)c(-c2csc(Nc3cc(Cl)ccc3OC)n2)s1	3.7µM*	6%	?	-36	-29%	7.4µM*
CCOc1ccc(Nc2nc(C)c(NC(=O)c3ccc(C)cc3)c(Nc3ccc(OCC)cc3)n2)cc1	nt	nt	nt	0	-2%	nt
CCN(CC)CCCN1C(=O)C(=O)/C(=C(/O)c2ccc3c(c2)OCCO3)C1c1ccc(C)o1 (centres undefined)	-2%	5%	nt	-3	50µM*	nt
O=c1c([N+](=O)[O-])c(N2CCOCC2)c2ccccc2n1Cc1ccccc1	23%	-1%	?	-67*	18%	?
O=C(C1CCC1)N1CCc2cc(S(=O)(=O)NCc3ccc(F)cc3)ccc21	nt	nt	nt	4	-1%	nt
COc1ccc(C(CNC(=O)C(=O)Nc2ccc3c(c2)OCCO3)N2CCN(C)CC2)cc1 (centres undefined)	56%	3%	-4%	-27	-2%	?
Nc1nn(S(=O)(=O)c2ccccc2)cc1-c1cccc([N+](=O)[O-])c1	20%	-4%	?	-1	-13%	10µM*
CCOc1cc(/C=C2\SC(=N)N(c3nonc3N)C2=O)ccc1OCCN1CCOCC1	?	1%	15%	7	1%	1.3µM*
COc1ccccc1N(CC(=O)Nc1c(C)cccc1C)S(C)(=O)=O	?	2%	20%	-8	-3%	nt
Cc1ccc2occ(/C=N/NC(=O)c3ccc(Cl)cc3)c(=O)c2c1	0%	-6%	-2%	-65*	-8%	3%
CNC(=O)c1ccc(S(=O)(=O)c2ccc(Cl)cc2)c(NC(C)=O)c1	-31%	1%	-3%	-11	-18%	-6%[0.00184 µM]
Cc1[nH]n(-c2ccccc2)c(=O)c1/C=N/NC(=O)c1ccc(O)cc1O	?	29%	6%	nt	50%	nt
O=C(Nc1nc2ccccc2c(=O)s1)c1ccco1	2%	-10%	-5%	54	?	2.1µM*
Cc1coc2c(C)c3oc(=O)c(CCC(=O)N4CCC(C(=O)NCCCC(=O)O)(c5ccccc5)CC4)c(C)c3cc12	9.3µM*	4%	-1%	-24	-6%	?
Cc1cccc(S(=O)(=O)N(C)C[C@@H]2OCc3cn(nn3)CCCC(=O)N([C@H](C)CO)C[C@H]2C)c1	nt	nt	nt	-3	nt	nt
Cc1cccc2c1NC1(CCCC1)CC2C (centres undefined)	?	0%	6%	-63*	?	-8%
C=CCSc1nc(N2CCOCC2)c2c(c1C#N)CC(C)(C)N(C)C2	?	0%	-25%	-25	-24%	?
Cc1cc(C)cc(N(C(=O)c2snc(C(N)=O)c2N)C(C(=O)NCC2CCCO2)c2cccs2)c1 (centres undefined)	-1%	1%	11µM*	-93*	-7%	?
CC(C)(C)OC(=O)NCCCC[C@H](NC(=O)c1nc[nH]c1C(=O)NCc1ccccc1)C(=O)OC(C)(C)C	?	0%	-4%[8.37 µM]	-2	0%	?
COc1ccc(-n2nc3c(c2NC(=O)c2ccco2)CS(=O)(=O)C3)cc1	?	13%	31%	-5	45µM*	18%
COC(=O)C1=C(c2ccc(OCc3ccccc3)cc2)C[C@@H]2CC[C@H]1N2C(=O)NCc1cccc(OC)c1	?	3%	6.3µM*	-67*	1%	3.7µM*
CCCCNC(=O)CSc1nnc(C)c2c(C)n(-c3ccccc3)nc12	nt	nt	nt	-35	47%	nt
SMILES	Pf growth 96h	SARS PLpro yeast	HCV inhibitor	HCMV antiviral	Sm TGR block	Pf growth 48h
c1ccc2c(C(c3nnnn3-c3ccc4c(c3)OCCO4)N3CCOCC3)ccnc2c1 (centres undefined)	nt	nt	nt	19	nt	nt
Cc1ccccc1NC(=O)CN1C(=O)NC2(CCCCCCC2)C1=O	57%	1%	24%	-98*	-3%	3%
O=c1[nH]c2cc3c(cc2cc1CN(CC1CCCO1)S(=O)(=O)c1ccccc1)OCCO3 (centres undefined)	?	9%	14%	-17	-2%	?
CC(C)Cc1ccc(S(=O)(=O)N2CCC(c3ccncc3)CC2)cc1	nt	nt	nt	?	9%	nt
COCCN(CCOC)Cc1cc(=O)oc2cc3c(cc12)CCC3	-27%	-3%	?	-3	?	-17%
O=C(N/N=C/c1ccc([N+](=O)[O-])o1)c1cn(-c2ccccc2)nc1-c1ccc(Cl)cc1	?	0%	?	-4	-27%	4.7µM*
Cc1ccc(-c2nc3ccccc3o2)cc1NC(=O)c1cccc2c(Cl)cccc12	nt	nt	nt	-2	-5%	nt
CCC(C)C(=O)Nc1nc(C)c(-c2csc(Nc3ccc(Cl)cc3)n2)s1 (centres undefined)	9.3µM*	2%	-25%	-90*	-10%	13µM*
Cc1cc(OCC(=O)NCC(c2cccs2)N2CCOCC2)ccc1C(C)C (centres undefined)	13µM*	-7%	?	-26	-4%	?
COc1ccccc1NC(=O)C1=C(C)Nc2nnnn2C1c1ccccc1OC (centres undefined)	nt	-1%	2%	13	-4%	-14%
Cc1nc(N2CCN(C(=O)c3ccco3)CC2)c2c3c(sc2n1)CCCC3	?	-64%	2.8µM*	-25	45µM*	?
COc1nc2ccccc2nc1CCC(=O)O	?	0%	10%	-19	0.1µM*	0%
CC(C)(C)NCC(O)(c1ccc(Cl)cc1)c1ccc(Cl)cc1	?	3%	?	nt	-1%	?
CC(C)n1c(CN(C)Cc2ccccc2)nc2c1c(=O)n(C)c(=O)n2C	?	2%	?	-89*	-26%	2%
Cc1cc(OCC(=O)Nc2nnc(C3CC3)s2)ccc1C(C)C	20%	0%	1%	-15	5%	8%
O=C(CCCCCCCC(=O)N1CCCC1)N1CCCC1	nt	nt	-2%	-2	nt	nt
CCCOc1ccccc1Cn1c(=O)sc2ccccc21	nt	nt	nt	-17	11%	nt
